Assay outcomes deposited in PubChem BioAssay by National Center for Advancing Translational Sciences (NCATS).
This is a sample that favours compounds with a hit; in the whole collection about 9.8% have one here.
HTT aggregate: mutant huntingtin aggregation inhibition; Potency, µM (top dose mostly 46.1 µM), inactives show at the top dose activity change, negative = inhibition, hits mostly inhibitors; PC12 HttQ103-GFP aggregates, Acumen cytometry, 40 h; hit rate 1.1% among 220,000; also: potency is read from the fitted curve at half-maximal effect; % is scaled to controls: 0 for no effect and ±100 for the full control effect; nearly all actives have a fitted effect of over 60% in size
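Aggregate formation scored by laser-scanning cytometer (488 excitation, 500–530 emission) in lysed PC12 cells expressing Q103-GFP after 100 nM tebufenozide induction; library tested in dose series, with ATPLite reagent added in the multiplex.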
HTT cytoprotect: protects HTT-Q103 PC12 cells, measured by ATP; hit rate 0.14% among 230,000; Potency, µM (titrated, usually from 56.4 µM), inactives show cytoprotection (ATP increase), hits mostly activators; PC12 HTT-Q103 induced, cytoprotection, ATP luminescence, 40 h; AID 1471; also: potency is read from the fitted curve at half-maximal effect; % of control where 0% means no effect; nearly all actives have a fitted effect of over 45% in size
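Huntington model: PC12 line, ecdysone-inducible HTTQ103 exon1–GFP, tebufenozide 100 nM. Test articles in a dose series. Endpoint luminescence from cellular ATP.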
CBFb-RUNX1 inh: inhibitors of human CBF-beta and RUNX1 interaction; 230,000 tested, under 10 active; Q01196+Q13951; AlphaScreen CBFb-His/RUNX1-biotin binding, biochemical; Potency, µM (top dose mostly 59.8 µM), for inactives: at the highest dose activity, negative = inhibition, usual class: inhibitors; also: % of control where 0% means no effect
Target sequence (Q01196 whole entry, looked up): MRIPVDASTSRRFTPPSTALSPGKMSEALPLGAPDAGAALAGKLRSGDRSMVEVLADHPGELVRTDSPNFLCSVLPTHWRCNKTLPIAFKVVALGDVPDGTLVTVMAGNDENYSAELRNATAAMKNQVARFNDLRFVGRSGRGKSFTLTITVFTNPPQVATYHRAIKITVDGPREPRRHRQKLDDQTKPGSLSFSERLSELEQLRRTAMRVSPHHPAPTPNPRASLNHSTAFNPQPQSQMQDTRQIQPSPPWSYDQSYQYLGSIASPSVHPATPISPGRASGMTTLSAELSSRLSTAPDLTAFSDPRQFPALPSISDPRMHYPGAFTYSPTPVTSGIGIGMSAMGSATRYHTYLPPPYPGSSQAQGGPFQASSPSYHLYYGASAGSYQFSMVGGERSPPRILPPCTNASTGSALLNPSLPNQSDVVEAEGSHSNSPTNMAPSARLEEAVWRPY
Target sequence (Q13951 whole entry, looked up): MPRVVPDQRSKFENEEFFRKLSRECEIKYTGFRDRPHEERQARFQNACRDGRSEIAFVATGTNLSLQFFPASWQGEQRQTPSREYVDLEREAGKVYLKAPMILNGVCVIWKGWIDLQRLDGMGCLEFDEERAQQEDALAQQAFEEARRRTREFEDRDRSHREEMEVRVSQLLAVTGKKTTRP
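His-tagged CBF-beta and biotinylated RUNX1 (30 nM each) were premixed 20 min at room temperature, exposed to compound for 15 min, then given nickel-chelate and streptavidin AlphaScreen beads (50 ng each). After 90 min, AlphaScreen signal was read.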
JMJD2E inh: inhibitors of human JMJD2E histone demethylase | Potency, µM (doses to about 57.1 µM), for the others: top-dose activity change, negative = inhibition, actives largely listed as inhibitors | B2RXH2 | hit rate 1.6% among 230,000 | JMJD2E catalytic domain, FDH-coupled NADH fluorescence (FDH is formaldehyde dehydrogenase);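 also: potency is read from the fitted curve at half-maximal effect; 0% = wells with enzyme and -100% = buffer wells without enzyme; nearly all actives have a fitted effect of over 50% in size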
ALDH1A1 block: ALDH1A1 (human) enzyme inhibition. P00352. Purified ALDH1A1, NADH fluorescence, propionaldehyde substrate. Potency, µM (series often up to 75.3 µM), without a hit: top-dose activity, negative = inhibition, most hits filed as inhibitors. hit rate 7.3% among 220,000. AID 1030; active = well fitted inhibition curve with a large enough effect, not every such curve was filed as active; inconclusive = small, poorly fitted or top-dose-only effect, or another doubt; inactive = no such curve, though single readings can be large or run the other way;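 also: potency is read from the fitted curve at half-maximal effect; plate controls were no enzyme wells and a reference inhibitor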
HPGD inh: HPGD (human) dehydrogenase inhibition; P15428; purified HPGD, NADH fluorescence kinetic, PGE2 substrate; Potency, µM, without a hit: top-dose activity change, negative = inhibition, most hits filed as inhibitors; hit rate 4.3% among 150,000; AID 894; active = well fitted inhibition curve with a large enough effect, not every such curve was filed as active; inconclusive = small, poorly fitted or top-dose-only effect, or another doubt; inactive = no such curve, though single readings can be large or run the other way; also: potency is read from the fitted curve at half-maximal effect; % is scaled to controls: 0 for no effect and ±100 for the full control effect
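20 nM HPGD preincubated 15 min at room temperature with compound in 50 mM Tris-HCl pH 8, 0.01% Tween 20. Started with 1 mM NAD+ and 30 uM prostaglandin E2; NADH fluorescence (360/450 nm) read 5 times over 30-s intervals, last minus first.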
* hit, by the source's call; u = inconclusive; x = not tested or not shown; ! = a repeat was not active; [ ] = remark or other dose. Unless noted, calls follow the shape of the dose curve; as a rule, active = well fitted curve in the direction sought with a large enough effect; inconclusive = small, poorly fitted or top-dose-only effect, or another doubt; inactive = no such curve, though single readings can be large; an effect the other way counts as inactive or inconclusive.

SMILES	HTT aggregate	HTT cytoprotect	CBFb-RUNX1 inh	JMJD2E inh	ALDH1A1 block	HPGD inh
Cc1oc(-c2cccc(F)c2)nc1CN1CCCCC1CCn1cccn1 (configuration not stated)	-15.8%[9.22 µM]	-16.3%[10 µM]	-4.3%	5.0%	u	x
Cc1ccccc1N1CCN(C(=S)c2ccc(-c3ccc([N+](=O)[O-])cc3)o2)CC1	-16.7%[9.22 µM]	18.6%[10 µM]	u	-30.0%	x	x
C/C(=N\NC(=O)c1ccc(COc2ccccc2)cc1)c1ccncc1	0.8%	-19.4%	u	13.2%	25.1µM*	x
CC(NC(=O)Cc1ccc(-c2ccccc2)cc1)c1ccccc1 (configuration not stated)	-24.7%	-25.5%	9.8%	0.8%	11.2µM*	14.1µM*
CC(=O)NC(C)C(=O)OCc1ccc(Cl)cc1Cl (configuration not stated)	-0.5%	9.6%[10 µM]	8.9%	5.2%	-0.2%	-10.9%
O=C(N/N=C/c1cc([N+](=O)[O-])ccc1O)c1ccc2c(c1)OCCO2	14.1µM*	24.6%[10 µM]	u	25.1µM*	5.0%	-13.0%
COc1cc(C2C=C(C34CC5CC(CC(C5)C3)C4)NC(=S)N2)cc(OC)c1OC (configuration not stated)	-25.1%	-13.7%	-12.4%	-6.6%	1.12µM*	-1.8%
CC(=O)N1CCCC1(C(=O)O)c1ccccc1 (configuration not stated)	-23.2%[9.22 µM]	-15.4%[10 µM]	1.0%	0.2%	x	x
C=CCn1c(=O)/c(=C/c2ccc(Cl)cc2)s/c1=C(/C#N)c1nnc2n1CCCCC2	3.7%	-24.8%	-3.1%	3.0%	u	25.1µM*
Clc1ccc(Cc2nnc(-c3ccccc3Br)o2)cc1	13.8%	-12.5%	23.1%[2.36 µM]	-18.3%	9.8%	20µM*
COC(=O)CC1C(=O)NCCN1C(=O)c1sc2ccccc2c1Cl (configuration not stated)	13.5%[9.22 µM]	21.0%[10 µM]	5.3%	3.3%	x	x
CCOC(=O)C1=C(N)OC2=C(C(=O)CCC2)C1c1ccc(C)s1 (configuration not stated)	3.7%	-11.3%	7.2%	2.1%	u	-12.5%
C[C@](N)(Cc1ccc(O)c(O)c1)C(=O)O	10.9%	-47.6%	2.2%	15.8µM*!	5.62µM*!	u
CCOC(=O)c1c(NC(=S)Nc2ccc(Cl)cc2)sc2c1CCN(C)C2	-7.2%	u	-7.6%	u	25.1µM*	-27.2%
O=C(COc1ccccc1[N+](=O)[O-])N1CCN(S(=O)(=O)c2ccccc2)CC1	12.2%	7.9%	-1.8%	-10.9%	-9.3%	x
CCOC(=O)Cn1nnnc1CN1CCN(c2ccc(OC)cc2)CC1	-16.8%[9.22 µM]	-2.2%[10 µM]	12.0%	-6.4%	-8.0%	x
Cc1ccc(C=Nc2cccnc2N)cc1	28.5%	-5.7%[10 µM]	-5.7%	u	u	-15.9%
Cc1cc(NS(=O)(=O)c2ccc(NC(=S)NC(=O)c3ccc(Cl)cc3Cl)cc2)no1	3.0%	-17.1%	-10.9%	7.2%	-0.1%	25.1µM*
COC(=O)c1ccccc1NC(=O)CSc1nnc(-c2ccc(C)cc2)o1	-1.5%	-5.2%[10 µM]	-5.3%	1.1%	-6.1%	-11.2%
CC(=O)c1ccc(NC(=O)c2cnn3ccccc23)cc1	-19.9%	-119.9%	1.0%	-29.4%	12.6µM*	u
COC(=O)C/C=C\[C@@H](C)[C@@H](/C=N\OC[C@@H](O)COCc1ccco1)OC	x	14.6%[10 µM]	-6.8%[13.1 µM]	x	1.9%[13.5 µM]	x
O=C(NCc1ccco1)c1csc(Nc2ccccc2Cl)n1	-17.8%	5.0%[10 µM]	-14.4%	-0.1%	u	15.8µM*
COc1ccc(NC(=O)N2CCC3(CC2)CCN(C(=O)c2csnn2)CC3)cc1	x	8.6%	x	x	-11.9%	-0.1%
CSc1cccc(NS(=O)(=O)c2ccc3c(c2)oc(=O)n3C)c1	u	-6.5%	-0.9%	-2.3%	-2.0%	-13.8%
